Data taken from PubChem BioAssay.
This is one part of the list. Active and inactive are the calls of the source.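 Rule for the calls, unless noted: active = inhibition above 50%; inactive = the rest.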

Key:
[1] = target: Regulator of G-protein signaling 16 (Homo sapiens) (UniProt O15492); test: small molecules altering RGS protein interactions with GNAO1 – biochemical, multiplexed beads, flow cytometry, RGS4/7/8/16/19, primary screen (AID 1504); details: multiplexed bead flow cytometry, measured here: RGS16 interaction, at 10 µM;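 note: fluorescently labeled Galpha-o bound to GDP with aluminium fluoride binding biotinylated RGS beads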
[2] = target: Regulator of G-protein signaling 19 (Homo sapiens) (UniProt P49795); test: as above; details: multiplexed bead flow cytometry, measured here: RGS19 interaction, at 10 µM
[3] = target: Regulator of G-protein signaling 7 (Homo sapiens) (UniProt P49802); test: as above; details: multiplexed bead flow cytometry, measured here: RGS7 interaction, at 10 µM
[4] = target: Regulator of G-protein signaling 8 (Homo sapiens) (UniProt P57771); test: as above; details: multiplexed bead flow cytometry, measured here: RGS8 interaction, at 10 µM
[5] = interference with biotin-avidin bead interaction – biochemical, flow cytometry, bead-based, counter-screen for RGS protein interaction modulators (AID 1783); details: streptavidin beads, fluorescein-biotin binding; at 10 µM, stronger effect = higher value;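 for inhibition: median green fluorescence of gated singlet beads compared with DMSO control wells; 0% = DMSO wells and 100% = complete loss of bead fluorescence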
[6] = target: Guanine nucleotide-binding protein G(o) subunit alpha (Homo sapiens) (UniProt P09471); test: retest of RGS8-Galphao interaction hits – biochemical, multiplexed bead flow cytometry, single concentration, confirmation (AID 1836; in the data active = binding response below about 72% or above about 130%; inactive = in between;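 note: Galphao activated as GDP AlF4 complex before binding bead RGS8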); details: bead-based flow cytometry RGS8-Galphao binding, fluorescence; at 10 µM; actives lie on both sides
[7] = target: Guanine nucleotide-binding protein G(o) subunit alpha (Homo sapiens) (UniProt P09471); test: retest of RGS7-Galphao interaction hits – biochemical, multiplexed bead flow cytometry, single concentration, confirmation (AID 1837; in the data active = response below about 75% or above about 130%; inactive = in between;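 note: fluorescent Galphao activated with GDP and aluminum fluoride binding bead-coupled RGS7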); details: bead-based flow cytometry RGS7-Galphao binding; at 10 µM; actives lie on both sides
[8] = target: Regulator of G-protein signaling 16 (Homo sapiens) + Guanine nucleotide-binding protein G(o) subunit alpha (Homo sapiens) (UniProt O15492+P09471); test: RGS16 and Galphao interaction regulators – biochemical, single concentration, multiplexed bead flow cytometry, confirmation (AID 1838; in the data active = response below about 74% or above about 130%; inactive = in between;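 note: Galphao activated as the GDP aluminium fluoride complex binding bead-coupled RGS16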); details: bead-based flow cytometry, at 10 µM, actives lie on both sides
[9] = target: Guanine nucleotide-binding protein G(o) subunit alpha (Homo sapiens) (UniProt P09471); test: RGS4 and Galphao interaction regulators – biochemical, single concentration, multiplexed bead flow cytometry, confirmation (AID 1840; in the data active = binding response below about 74% or above about 130%; inactive = in between); details: at 10 µM, actives lie on both sides
[10] = target: Guanine nucleotide-binding protein G(o) subunit alpha (Homo sapiens) + Regulator of G-protein signaling 19 (Homo sapiens) (UniProt P09471+P49795); test: RGS19 interaction with Gαo, hit retest – biochemical, single point, multiplexed bead flow cytometry, confirmation (AID 1841; in the data active = response below about 50% or above about 160%; inactive = in between;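 note: 100% = no compound control and 0% = blank background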); details: bead-based flow cytometry RGS19-Galphao binding; at 10 µM; actives lie on both sides
Sequence of Guanine nucleotide-binding protein G(o) subunit alpha (Homo sapiens) + Regulator of G-protein signaling 19 (Homo sapiens) (P09471 whole entry, looked up): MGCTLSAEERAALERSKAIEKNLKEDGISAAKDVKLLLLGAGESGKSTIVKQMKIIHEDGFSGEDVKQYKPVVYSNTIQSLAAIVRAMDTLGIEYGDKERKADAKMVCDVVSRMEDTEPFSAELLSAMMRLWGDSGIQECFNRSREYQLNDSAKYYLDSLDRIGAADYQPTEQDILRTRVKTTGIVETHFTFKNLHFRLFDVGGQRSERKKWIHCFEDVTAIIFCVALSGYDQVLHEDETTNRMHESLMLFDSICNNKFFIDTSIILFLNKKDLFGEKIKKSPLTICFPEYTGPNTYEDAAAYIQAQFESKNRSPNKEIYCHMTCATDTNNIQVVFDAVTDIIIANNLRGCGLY
Sequence of Guanine nucleotide-binding protein G(o) subunit alpha (Homo sapiens) + Regulator of G-protein signaling 19 (Homo sapiens) (P49795 whole entry, looked up): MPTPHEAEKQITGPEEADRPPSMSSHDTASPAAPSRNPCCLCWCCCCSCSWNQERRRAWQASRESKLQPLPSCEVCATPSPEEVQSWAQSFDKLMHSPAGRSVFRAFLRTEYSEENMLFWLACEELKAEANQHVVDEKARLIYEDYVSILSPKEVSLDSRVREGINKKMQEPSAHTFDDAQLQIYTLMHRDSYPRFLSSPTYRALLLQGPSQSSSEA

Sequence of Guanine nucleotide-binding protein G(o) subunit alpha (Homo sapiens) (P09471 whole entry, looked up): as the sequence (P09471 whole entry, looked up) above
Sequence of Regulator of G-protein signaling 16 (Homo sapiens) + Guanine nucleotide-binding protein G(o) subunit alpha (Homo sapiens) (O15492 whole entry, looked up): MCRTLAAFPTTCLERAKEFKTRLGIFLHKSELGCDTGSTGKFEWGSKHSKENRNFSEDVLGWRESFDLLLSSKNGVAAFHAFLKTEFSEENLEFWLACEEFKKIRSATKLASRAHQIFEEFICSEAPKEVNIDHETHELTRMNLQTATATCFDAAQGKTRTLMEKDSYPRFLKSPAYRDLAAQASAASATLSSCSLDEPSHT
Sequence of Regulator of G-protein signaling 16 (Homo sapiens) + Guanine nucleotide-binding protein G(o) subunit alpha (Homo sapiens) (P09471 whole entry, looked up): as the sequence (P09471 whole entry, looked up) above

Row | Structure (SMILES) | RGS16–Galpha-o binding response [1] [%] | RGS19–Galpha-o binding response [2] [%] | RGS7–Galpha-o binding response [3] [%] | RGS8–Galpha-o binding response [4] [%] | inhibition [5] | binding response (% of control) [6] | response (percent of control binding) [7] | response (% of control binding) [8] | binding response (% of control) [9] | response (percent of control binding) [10] | outcome [5]
1 | Cc1cc(=O)n2[nH]c(-c3sccc3-n3c(C)ccc3C)cc2n1 | 44.4 | 5890 | -34.3 | 61.1 | -1.8% (inactive) | 103% (inactive) | 86.4% (inactive) | 95.8% (inactive) | 89.2% (inactive) | 80.1% (inactive) | 
2 | Cc1cccc(S(=O)(=O)CC(=O)Nc2nc(-c3ccccc3)cs2)c1 | 239 | 101 | 130 | 118 | 1.7% (inactive) | 101% (inactive) | 106% (inactive) | 98.5% (inactive) | 103% (inactive) | 105% (inactive) | 
3 | Cc1ccc(C)c(OCC(=O)N2CCN(C(=O)c3ccco3)CC2)c1 | 24.4 | 113 | 89.8 | 88.5 | 2.8% (inactive) | 104% (inactive) | 104% (inactive) | 107% (inactive) | 106% (inactive) | 110% (inactive) | 
4 | CCOC(=O)C1=C(c2ccccc2)N=C2SCC(=O)N2C1c1ccc(O)c(OC)c1 (centres undefined) | 222 | -290 | 122 | 144 | 0% (inactive) | 109% (inactive) | 108% (inactive) | 110% (inactive) | 106% (inactive) | 104% (inactive) | 
5 | Cn1c(=O)c2c(n(Cc3ccccc3)c1=O)NC(=O)C2CC(=O)N1CCc2ccccc2C1 (centres undefined) | -1.02 | 241 | 13.5 | 12.1 | 0.9% (inactive) | 100% (inactive) | 112% (inactive) | 95.4% (inactive) | 105% (inactive) | 102% (inactive) | 
6 | C=CCn1c(=NC(=O)c2cccs2)sc2cc(NC(C)=O)ccc21 | 152 | 58.7 | 152 | 136 | -1.6% (inactive) | 103% (inactive) | 107% (inactive) | 103% (inactive) | 102% (inactive) | 109% (inactive) | 
7 | Cc1cc2nc(C)n(CCCNC(=O)Nc3ccccc3)c2cc1C | 283 | 94.8 | 180 | 170 | -0.5% (inactive) | 102% (inactive) | 104% (inactive) | 103% (inactive) | 104% (inactive) | 97.2% (inactive) | 
8 | N#Cc1nc(COc2ccc(-c3ccccc3)cc2)oc1NCc1cccnc1 | 0 | 78.7 | 202 | 167 | 6.8% (inactive) | 156% [activator] (active) | 517% [activator] (active) | 364% [activator] (active) | 376% [activator] (active) | 565% (active) | 
9 | CCCC(=O)n1nc(-c2ccccc2)nc1N | 14.9 | -92.7 | 23.4 | 20.9 |  |  |  |  |  |  | 
10 | CCOC(=O)c1oc2c(CN3CCN(C)CC3)c(O)ccc2c(=O)c1-c1ccc(Br)cc1 | 142 | 79.7 | 318 | 107 | -0.6% (inactive) | 97.5% (inactive) | 95.5% (inactive) | 98.4% (inactive) | 96.9% (inactive) | 92.8% (inactive) | 
11 | COc1ccc(CCC(=O)OCC(=O)Nc2ccc(C)c(S(=O)(=O)N(C)C)c2)cc1 | 69.9 | -376 | 45.2 | 57.7 | 2.5% (inactive) | 104% (inactive) | 104% (inactive) | 104% (inactive) | 103% (inactive) | 100% (inactive) | 
12 | O=C(Nc1ccc(-n2ccnc2P(=O)(O)c2ccccc2)cc1)c1ccccc1Br | 143 | 394 | 152 | 105 |  | 114% (inactive) | 135% [activator] (active) | 118% (inactive) | 129% [activator] (active) | 139% (inactive) | inactive
13 | O=C1CCC(=O)N(O)CCCCCNC(=O)CCC(=O)N(O)CCCCCNC(=O)CCC(=O)N(O)CCCCCN1 | 40.8 | 4280 | -117 | 55.9 | -0.3% (inactive) | 53.5% (active) | 59.4% (active) | 45.6% (active) | 61.5% (active) | 62.2% (inactive) | 
14 | Cc1ccc(S(=O)(=O)NCC(=O)OCC(=O)N2CCc3ccccc32)cc1 | 604 | 93.8 | 139 | 117 | -1.7% (inactive) | 102% (inactive) | 99.5% (inactive) | 98.9% (inactive) | 99.7% (inactive) | 97.4% (inactive) | 
15 | COc1ccc(C(=O)COC(=O)c2ccc3ccccc3n2)cc1 | -0.98 | 167 | 39 | 28.9 | -1% (inactive) | 95.5% (inactive) | 86.7% (inactive) | 95.4% (inactive) | 92.6% (inactive) | 93.7% (inactive) | 
16 | C/C(=N\NS(=O)(=O)c1ccc(Br)cc1)c1cccs1 | -881 | 99.9 | 106 | 95.4 | 1.5% (inactive) | 102% (inactive) | 103% (inactive) | 103% (inactive) | 104% (inactive) | 99.1% (inactive) | 
17 | Nc1ccc(C(=O)OCC(=O)NC2CCS(=O)(=O)C2)cc1[N+](=O)[O-] (centres undefined) | -10.3 | 179 | 289 | 6.98 | -1.4% (inactive) | 101% (inactive) | 103% (inactive) | 99.9% (inactive) | 100% (inactive) | 103% (inactive) | 
18 | CC(=O)Nc1nc(N(C)C)nc(N(C)C)n1 | 28 | 162 | -0.2 | 25.1 | 3.9% (inactive) | 100% (inactive) | 103% (inactive) | 104% (inactive) | 104% (inactive) | 109% (inactive) | 
